Assay outcomes (PubChem)
Shiga toxin inh – Shiga toxin inhibition. Vero cells, Shiga toxin protein synthesis inhibition reporter. inhibition, % at 38.7 µM. 290,000 compounds, 9.2% hits; in the data active means inhibition mostly above about 28%, no sharp cut-off; inactive means mostly below about 43%; further: 0% is about no effect
CHX counter – counter-screen hit for Shiga toxin inhibitors, cycloheximide; cell reporter, cycloheximide protein synthesis inhibition counterscreen; AID 2314; 300,000 compounds, 12% hits; max response, %; in the data active means max response mostly above about 13%, no sharp cut-off; inactive means mostly below about 14%; further: read at 38.3 µM for the half of the compounds with a filed dose; 0% is about no effect
AMA1 RON2 block – AMA1-RON2 (P. falciparum) interaction inhibition. AID 720542. Potency, µM (titrated, usually from 58.2 µM), without a hit: at the highest dose activity change, negative = inhibition, hits mostly inhibitors. 360,000 compounds, 0.2% hits. AlphaScreen AMA1-biotinylated RON2 peptide binding;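 further: potency means the concentration at half of the fitted maximal effect; 0% = vehicle wells and -100% = peptide control; nearly all actives have a fitted effect of over 45% in size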
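AMA1 (3D7) with his tag at 25 nM final met compounds first, then biotinylated RON2 peptide at 25 nM; detection used donor plus acceptor beads, 10 µg/mL apiece, read by AlphaScreen after 30 min at room temperature.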
SARS PLpro yeast – inhibitors of SARS-CoV papain-like protease in yeast; S. cerevisiae expressing SARS-CoV PLpro, growth rescue; 330,000 compounds, 0.19% hits; AID 485353; Potency, µM (top dose mostly 32.9 µM), without a hit: top-dose activity, positive = growth rescue, hits mostly activators; calls by dose curve; further: potency means the concentration at half of the fitted maximal effect; 0% is about no effect; nearly all actives have a fitted effect of over 55% in size
Pf growth 48h – P. falciparum growth inhibition at 48 hours (one generation) | P. falciparum luciferase growth in erythrocytes, 48 h | Potency, µM (highest dose often 28.7 µM), inactives show top-dose activity change, negative = inhibition, usual class: inhibitors | 310,000 compounds, 5.9% hits; further: potency means the concentration at half of the fitted maximal effect; on the % scale 0 is the no-effect control and ±100 the full control effect
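Read-out is firefly luciferase luminescence from an integrated reporter in P. falciparum, so falling signal marks reduced parasite growth. Infected erythrocytes were at 2% hematocrit and 0.1% parasitemia (final) in Albumax-supplemented RPMI 1640.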
Pf growth 96h – P. falciparum growth inhibition at 96 hours; AID 504834; Potency, µM (series often up to 28.7 µM), inactives show top-dose activity change, negative = inhibition, actives largely listed as inhibitors; P. falciparum luciferase reporter growth, 96 h; 320,000 compounds, 6.9% hits; further: potency means the concentration at half of the fitted maximal effect; on the % scale 0 is the no-effect control and ±100 the full control effect
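Readout is luminescence from an integrated firefly luciferase in P. falciparum. Red cells, 2% hematocrit and 0.05% parasitemia final, were cultured with compound through two parasite generations (96 hours) at 37 C, 5% CO2.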
An asterisk follows results filed as active; ? = inconclusive; nt = no result shown; + = active, no number; [ ] = dose if it differs, or a comment. In the library only some 19% were active in any assay of this set; here they are far more common. Unless noted, the call rests on the fitted dose curve; in most records, active means well fitted curve in the direction sought with a large enough effect; inconclusive means small, poorly fitted or top-dose-only effect, or another doubt; inactive means no such curve, though single readings can be large; an effect the other way counts as inactive or inconclusive.

SMILES	Shiga toxin inh	CHX counter	AMA1 RON2 block	SARS PLpro yeast	Pf growth 48h	Pf growth 96h
Cc1cccc(Nc2ccc(C(=O)N3CCOCC3)cn2)c1	65.6*	46.1*	9.9%	1.6%	-4.1%	?
COc1cccc(-c2nnn(CC(=O)N3CCCCC3)n2)c1	41.2*	21.3*	12.1%	-1.7%	75.6%	?
COc1ccc(C2=C(SC)CC2=NC(C)(C)C)cc1	29.7	12.8*	2.4%	13.7%	-0.1%	-3.1%
CCOC(=O)c1cc(C(C)(C)C)oc1CNC(=O)c1c(C)oc2c1CCCC2	73.1*	22.8	-21.5%	-10.0%	14.7µM*	?
C=CCOc1ccccc1CNCc1ccc(F)cc1	-7.7	4.9	-7.4%	-0.1%	-12.8%	2.33µM*
C=CCN(C)CC/C=C1\c2ccccc2CSc2ccccc21	17.6	-3.4	14.1µM*	-20.5%	?	?
CC(C)(c1ccc(O)c([N+](=O)[O-])c1)c1ccc(O)c([N+](=O)[O-])c1	nt	nt	4.1%	nt	nt	nt
O=C(COC(=O)CN1C(=O)C2CCCCC2C1=O)Nc1cc(S(=O)(=O)N2CCOCC2)ccc1Cl (stereo not given)	9.1	-4.0	-5.1%	14.3%	-0.1%	-7.1%
O=C(NCc1ccco1)c1ccc(COc2ccccc2[N+](=O)[O-])o1	-6.1	17.2	14.1%	?	-7.0%	?
O=C(CCS(=O)(=O)Cc1cccc(Cl)c1)NCCc1ccccc1	51.0	-2.2	-1.0%	0.0%	17.7%	38.6%
O=c1ccc2c([nH]1)CCCCCCCCCC2	4.2	-1.5	-11.3%	10.8%	24.4%	11.8%
Cc1ccc2c(C)c3ccc4ccccc4c3c[n+]2c1	nt	nt	8.2%	nt	nt	nt
CCCCNC(=O)CSc1nc2ccccc2c(=O)n1C1CCCC1	-20.5	-7.8	11.3%	-5.0%	13.1µM*	55.7%
CCN=c1sc(C(=O)NCCc2ccccc2)cc(=O)n1CC	97.3*	47.0*	-10.3%	-6.9%	?	12.2%
Cc1nn(CCC(=O)N2CCN(S(=O)(=O)c3ccccc3)CC2)c(C)c1C	-2.9	-3.6	-7.4%	12.0%	-7.7%	?
CN1CCN(Cc2cccc3ncccc23)CC1CCO (stereo not given)	18.5	-2.1	2.1%	-2.3%	-11.3%	?
CCOC(=O)Nc1ccc(S(=O)(=O)Nc2nccc(C)n2)cc1	6.5	0.6	-14.3%	-0.4%	-12.7%	13.5%
O=C(CSc1nnc2c(n1)[nH]c1ccccc12)OCc1ccccc1	-6.9	-2.4	0.9%	6.9%	14.7µM*	?
Cc1ccc(-c2nc(C)c(C(=O)O)s2)cc1	37.2	20.8*	-0.3%	-1.0%	277.2%	129.8%
CCOC(=O)N1CCN(C(=O)/C=C/c2ccc(C(C)(C)C)cc2)CC1	-12.1	5.3	-17.8%	0.9%	0.0%	170.0%
O=C(O)c1ccc(NN=Cc2cc(=O)[nH]c(=O)[nH]2)cc1	nt	nt	22.3%	nt	nt	nt
Cc1ccc(OCc2ccc(C(=O)NNC(=S)NCC3CCCO3)o2)c([N+](=O)[O-])c1 (stereo not given)	-9.2	-1.5	71.5%	1.3%	25.1%	8.2%
O=S(=O)(c1ccc(F)cc1)N1CCC2(CC1)OCCN2S(=O)(=O)c1cccs1	nt	nt	-9.5%	8.3%	-26.9%	?
CCCN(CCC)CCNC(=O)Cn1cc2c(n1)-c1c(oc(C(=O)N3CCCC3)c1C)CC2	nt	nt	90.3%	nt	nt	nt
C#CCOCCOCCOCCNc1nc(N2CCN(C(=O)[C@H]([C@@H](C)CC)n3cc([C@@H](N)Cc4ccc(O)cc4)nn3)CC2)nc(N2CCN(C(=O)[C@H]([C@@H](C)CC)n3cc([C@@H](N)Cc4ccc(O)cc4)nn3)CC2)n1	-6.7	-3.7	3.8%	-1.4%	1.85µM*	1.85µM*
SMILES	Shiga toxin inh	CHX counter	AMA1 RON2 block	SARS PLpro yeast	Pf growth 48h	Pf growth 96h
CCOC(=O)c1ccc(NC(=O)CSc2nc3c(c(=O)n2CC)SC(C)C3)cc1 (stereo not given)	-3.1	-1.8	-16.0%	-19.9%	10.4µM*	9.28µM*
COc1cccc(C(=O)Nc2ccc(C3CC3(Cl)Cl)cc2)c1 (stereo not given)	84.7*	28.2*	8.3%	-0.4%	408.4%	51.3%
Cc1cc(C)cc(NC(=O)CSc2nnc(-c3ccccc3C)o2)c1	43.3	36.1*	-6.2%	7.6%	77.4%	-20.1%
COc1cc(CNCCCN2CCOCC2)cc(Cl)c1OCC(=O)NC(C)(C)C	2.7	-2.3	-13.0%	-0.6%	?	?
Cc1cccc(CCNC(=O)c2oc3c(C)c(C)ccc3c2C)n1	1.0	-1.3	-23.2%	1.1%	16.0%	?
CC1=C(C)CC(C(=O)NCC(=O)c2ccccc2)C(C(=O)O)C1 (stereo not given)	70.1*	39.6*	1.0%	1.9%	nt	233.1%
COc1ccc(NS(=O)(=O)c2cccc(NC(=O)C3=NN(c4ccccc4)C(=O)CC3)c2)cc1	-12.4	14.6	-13.4%	-1.2%	?	7.38µM*
